Measured values taken from the supplement of paper PMC4723716.

Tested on: Plasmodium falciparum NF54 gametocytes
Assay: viability index relative to DMSO control (fraction); higher = less gametocyte killing
Conditions: 12.5 µM, incubation time: 72 h
How it was run: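 The viability index expresses each well's gametocyte particle count relative to the plate mean of solvent-only wells. Stage I–V P. falciparum NF54 gametocytes (0.50% gametocytemia, 1.25% hematocrit, 40 µl of serum-containing medium) were exposed to compound at 12.5 µM for 72 hr at 37°C under low oxygen in 384-well plates. They were stained for 20 min with 5 µl of 5 µM MitoTracker Red CMXRos, and 5 µl was then transferred into 40 µl of 500 nM dye in serum-free medium for imaging of three fields 30 min later.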

[1] = gametocyte stage: Stage I viability index
[2] = gametocyte stage: Stage II viability index
[3] = gametocyte stage: Stage III viability index
[4] = gametocyte stage: Stage IV viability index
[5] = gametocyte stage: Stage V viability index

SMILES | viability index [1] | viability index [2] | viability index [3] | viability index [4] | viability index [5]
CCc1ccc(Nc2cc(C)nc3nc(C)nn23)cc1 | 0.925 | 0.736 | 1.01 | 1.1 | 1.1
COc1ccc(-c2nc3cc(Cc4ccc5[nH]c(-c6ccc(OC)cc6)nc5c4)ccc3[nH]2)cc1 | 0.0276 | 0.441 | 0.864 | 0.809 | 0.538
CN(C)c1ccc(C=Cc2nc(=O)c3ccccc3o2)cc1 | 0.611 | 0.713 | 0.82 | 0.921 | 0.835
COc1ccc2nc(C)cc(Nc3cccc(O)c3)c2c1 | 0.105 | 0.564 | 0.896 | 0.991 | 1.1
CN1CCN(c2nc(Nc3ccc(O)cc3)nc3ccccc23)CC1 | 0.0262 | 0.247 | 0.796 | 0.927 | 0.74
c1ccc(CNc2nc(Nc3ccccc3)nc3ccccc23)cc1 | 0.0367 | 0.211 | 0.586 | 0.563 | 0.481
CCC(=O)Nc1nnc(Cc2ccc(OC)c(OC)c2)s1 | 1.02 | 0.965 | 0.901 | 1.08 | 1.38
COc1cc(-c2nc(-c3ccccc3)c(-c3ccccc3)[nH]2)cc(OC)c1O | 0.0446 | 0.247 | 0.358 | 0.532 | 0.221
CCOc1ccccc1CNC(=O)C1c2ccccc2C(=O)N(CC(C)C)C1c1cccs1 (stereo not given) | 0.579 | 0.549 | 0.795 | 0.793 | 1.08
COc1ccc(C(=O)C(CCC(CNC(C)(C)C)C(=O)c2ccc(OC)cc2)CNC(C)(C)C)cc1 (stereo not given) | 0.811 | 0.698 | 0.548 | 0.418 | 0.117
COc1ccc(CNC(=O)c2cc3c(=O)n4ccccc4nc3n(CCc3ccccc3)c2=N)cc1 | 0.254 | 0.499 | 0.826 | 0.946 | 1.01
COc1ccc2c(c1)C1(Nc3ccccc3-c3nc4ccccc4n31)C(=O)N2 (stereo not given) | 0.0265 | 0.00483 | 0.017 | 0.0608 | 0.033
CCOc1cccc2sc(N(Cc3cccnc3)C(=O)C3CCCCC3)nc12 | 0.478 | 0.691 | 1.09 | 0.951 | 0.989
O=C(NC1CCN(Cc2ccccc2)CC1)c1cc2nc(-c3ccc(Cl)s3)cc(C(F)(F)F)n2n1 | 0.0778 | 0.366 | 0.843 | 0.883 | 1.01
COc1ccc(CCNC(=O)c2cc(S(=O)(=O)N3CC(C)CC(C)C3)ccc2Sc2ccc(F)cc2)cc1OC (stereo not given) | 0.104 | 0.445 | 0.844 | 0.769 | 0.987
CCN1CCN(Cc2ccc(NC(=O)c3cc4ccc5cccnc5c4[nH]3)cc2)CC1 | 0.834 | 0.845 | 1.09 | 0.997 | 1.02
O=C(Cc1ccccc1)NC(c1ccc(Cl)cc1)c1c(O)ccc2ccccc12 (stereo not given) | 0.0691 | 0.316 | 0.631 | 0.604 | 0.857
O=C(NC1CCN(Cc2ccccc2)CC1)c1cc(-c2cccnc2)nc2ccc(Cl)cc12 | 0.53 | 0.609 | 0.989 | 1.18 | 0.725
COc1ccc2sc(N(Cc3cccnc3)C(=O)c3ccc(C#N)cc3)nc2c1 | 1.05 | 0.773 | 0.995 | 0.934 | 1.16
CCOc1ccc2c(c1)CN(Cc1ccc(Cl)cc1)CO2 | 0.0612 | 0.129 | 0.452 | 0.592 | 0.468

SMILES | viability index [1] | viability index [2] | viability index [3] | viability index [4] | viability index [5]
CCOC(=O)C1=C(C)N=c2sc(=Cc3cc(Cl)ccc3O)c(=O)n2C1c1ccc(OC)cc1 (stereo not given) | 0.0559 | 0.0966 | 0.137 | 0.171 | 0.416
OC(CNCc1ccccc1)Cn1c2ccccc2c2ccccc21 (stereo not given) | 0.0629 | 0.0658 | 0.172 | 0.342 | 0.26
COc1ccc(CN2CCCC(C(=O)c3ccc(C(F)(F)F)cc3)C2)c(O)c1 (stereo not given) | 0.049 | 0.0866 | 0.365 | 0.554 | 0.779
CSC1=NC(=Nc2c(C)cccc2C)C2(CCC(C(C)(C)C)CC2)N1c1ccc(Cl)cc1 (stereo not given) | 0.646 | 0.816 | 0.928 | 0.994 | 0.835
Cc1nc2ccccc2c(O)c1CC=C(Cl)Cl | 0.814 | 0.962 | 0.897 | 0.87 | 1.06
COc1ccc(CNC2CCN(c3ccc(NC(=O)c4cccc(Cl)c4)cc3)CC2)cc1OC | 0.0586 | 0.532 | 0.652 | 0.79 | 0.758
CCOC(=O)c1cnc2c(C)cc(C)cc2c1Nc1ccc(OC)c(OC)c1 | 1.09 | 0.998 | 1.19 | 0.845 | 0.978
CN(C)CCCNCc1ccc(-c2ccc(F)c(Cl)c2)o1 | 0.202 | 0.376 | 0.376 | 0.339 | 0.104
Cc1ccc(-c2cc(C(=O)Nc3ccc(S(=O)(=O)N4CCCCC4)cc3)[nH]n2)c(O)c1 | 0.453 | 0.939 | 0.973 | 1.09 | 0.967
CCCCc1ccc(NS(=O)(=O)c2cc3c4c(c2)CCN4C(=O)CC3)cc1 | 0.98 | 0.982 | 0.992 | 1.12 | 1.07
CCOC(=O)c1cnc2c(C)cccc2c1Nc1ccc(C(C)=O)cc1 | 1.16 | 0.83 | 1.06 | 1.08 | 1.03
Oc1ccc(-c2nc(-c3ccc4oc5ccc(-c6[nH]c(-c7ccc(O)cc7)nc6-c6ccccc6)cc5c4c3)c(-c3ccccc3)[nH]2)cc1 | 0.000874 | 0 | 0 | 0 | 0.013
O=c1nc(C=Cc2ccc(Br)cc2)oc2ccccc12 | 0.838 | 0.88 | 0.843 | 0.978 | 0.935
CCN(CC)CCCNc1ccnc2cc3ccccc3cc12 | 0.0594 | 0.485 | 0.972 | 0.946 | 1.1
CCOC(=O)c1cnc2ccc(OC)cc2c1Nc1ccc(N2CCN(C)CC2)cc1 | 0.0953 | 0.479 | 0.931 | 0.842 | 0.779
O=C(NC1CCN(Cc2ccccc2)CC1)c1cc(-c2ccncc2)nc2ccc(Cl)cc12 | 0.601 | 0.662 | 1.08 | 0.994 | 0.791
CC(C)CCNCC(O)Cn1c2ccccc2c2ccccc21 (stereo not given) | 0.0507 | 0.0691 | 0.0706 | 0.193 | 0.0779
CC(C)=CCN1CCC(C(=O)Nc2ccc(-c3nc4ccccc4[nH]3)cc2)CC1 | 0.0674 | 0.525 | 0.921 | 0.912 | 0.967
CCN(CC)CCCNc1nc(-c2ccc(Cl)cc2)nc2ccccc12 | 0.693 | 0.751 | 1.01 | 0.903 | 0.956
Oc1ccccc1CNCC12CC3CC(CC(C3)C1)C2 | 0.274 | 0.297 | 0.638 | 0.818 | 0.769

SMILES | viability index [1] | viability index [2] | viability index [3] | viability index [4] | viability index [5]
CCOC(=O)c1cnc2ccc(OC)cc2c1NCc1ccccc1 | 0.309 | 0.535 | 0.991 | 0.835 | 0.87
Cc1sc(NC(=O)c2ccccc2)c(C(c2cccs2)N2CCN(c3ccccc3)CC2)c1C (stereo not given) | 1 | 0.74 | 0.905 | 0.753 | 0.545
CN(C)CCNc1cc(-c2ccccc2)nc2ccccc12 | 0.685 | 0.795 | 0.924 | 0.883 | 0.727
CCOC(=O)c1c(C)n(-c2ccc(Cl)cc2)c2ccc(OC(=O)C=Cc3ccccc3)cc12 | 0.708 | 0.792 | 1.01 | 0.964 | 0.978
CC(Oc1ccc(NC(=O)c2cccs2)cc1)C(=O)c1ccc(Cl)cc1 (stereo not given) | 1.02 | 0.883 | 0.727 | 0.854 | 0.974
O=[N+]([O-])c1ccc(C=NNc2nc3ccccc3[nH]2)cc1 | 0.0818 | 0.586 | 0.911 | 0.869 | 0.802
CC(=O)NCCc1nc2ccccc2n1Cc1ccc(C(C)C)cc1 | 0.788 | 0.671 | 0.883 | 0.891 | 0.813
N=c1n(CCN2CCCCC2)c2ccccc2n1CC(O)c1cccc(Br)c1 (stereo not given) | 0.0133 | 0.056 | 0.133 | 0.267 | 0.341
CCn1c(SCC(=O)Nc2cc(C(F)(F)F)ccc2Cl)nc2ccccc2c1=O | 0.787 | 0.953 | 1.17 | 1.14 | 1.03
Cc1ccc(CN2CCC(C(=O)Nc3ccc(-c4cc5ccccc5[nH]4)cc3)CC2)o1 | 0.00663 | 0.313 | 0.43 | 0.422 | 0.396
Cc1ccc2c(C)nc(Nc3nc(C)cc(-c4ccccc4)n3)nc2c1 | 0.169 | 0.3 | 0.318 | 0.231 | 0.0519
CCOC(=O)c1cn(CC)c2cc(N(C)CCc3ccc(OC)c(OC)c3)c(F)cc2c1=O | 0.63 | 0.723 | 0.912 | 0.827 | 0.923
CN(C)c1ccc(N2C(N)=NC(N)=NC2(C)C)cc1 | 1.05 | 0.931 | 1.04 | 1.05 | 1.21
CCN(CC)CCNc1ncnc2c1[nH]c1ccc(Cl)cc12 | 0.0354 | 0.373 | 0.818 | 0.763 | 0.451
COc1ccc(Nc2nc(NCc3ccccc3)c3ccccc3n2)cc1 | 0.0331 | 0.107 | 0.562 | 0.593 | 0.286
COc1ccc(N2CCN(C(CNC(=O)C3CCCCC3)c3ccc4c(c3)OCO4)CC2)cc1 (stereo not given) | 0.912 | 0.986 | 1.04 | 0.86 | 0.758
CCc1ccc(CNCC(O)c2ccccc2)cc1 (stereo not given) | 0.042 | 0.177 | 0.649 | 0.703 | 0.506
CCN1CCN(c2cc(C)c3cc(NC(=O)c4ccc(OC)c(OC)c4)ccc3n2)CC1 | 0.33 | 0.677 | 1.04 | 0.818 | 0.901
CCCN(CCC)CC(O)COc1ccccc1C(=O)Nc1ccccc1 (stereo not given) | 0.0829 | 0.175 | 0.46 | 0.593 | 0.516
